From PubChem BioAssay AID686979 (National Center for Advancing Translational Sciences (NCATS), 2013)
Out of some 420,000 compounds screened, about 50,000 (12%) were called active. Inconclusive results (about 26%) are left out. Calls follow the shape of the dose curve; as a rule, active = well fitted inhibition curve with a large enough effect; inconclusive = small, poorly fitted or top-dose-only effect; inactive = flat fitted curve, though single readings scatter. The sample as a whole holds a higher share of actives than the screen did.

assay: qHTS for Inhibitors of human tyrosyl-DNA phosphodiesterase 1 (TDP1): qHTS in cells in presence of CPT; conditions: chicken DT40 Tdp1-/-;hTDP1 cells + 20 nM CPT, ATP luminescence, 48 h; series mostly up to 46.2 µM; activity change, negative = growth inhibition: at the top concentration; also: nearly all actives have a fitted effect of over 55% in size
Text: Human tyrosyl-DNA phosphodiesterase 1 (TDP1) is a novel repair gene, and we propose to use it as a new target for anticancer drug development. TDP1 is not an essential protein, but under treatment with topoisomerase I poison (camptothecin: CPT), TDP1 works as a critical factor for cell survival. To directly identify novel TDP1 inhibitors active in a cellular environment, we have knocked-out the Tdp1 gene in chicken DT40 cells (Tdp1-/-) and generated a complemented counterpart cells that contains a stable transfection of the human TDP1 gene (Tdp1-/-;hTDP1 cells). For the primary screen, Tdp1-/-;hTDP1 cells will be exposed to small molecules in the presence or absence of CPT, and their growth kinetics will be evaluated after 48 hours by measuring ATP activity. […] The hit compounds will then be evaluated in the presence or absence of CPT using Tdp1-/- cells. […] In tertiary assays, biochemical gel-based assays will be used to assess whether the hit compounds specifically target TDP1. To this end, we have screened this cell line against the MLSMR in two primary screens. In one screen we add CPT and in the other we screen in the absence of CPT; this AID represents the screen where CPT was present. NIH Chemical Genomics Center [NCGC] NIH Molecular Libraries Probe Centers Network [MLPCN] MLPCN Grant: MH095538 Assay Submitter (PI): Yves Pommier, NCI
DT40-hTDP1 cells with 20 nM Camptothecin (add 20 microL of 1 mM CPT stock in 1 L of cell culture medium) were dispensed at 400 cells/5microL/well in tissue culture treated 1536-well white wall/solid bottom assay plates (Greiner Bio-One North America, NC, U.S.A.) using a Multidrop Combi 8 channel dispenser (Thermo Fisher, Waltham, MA, USA). 23 nL compounds and controls were transferred using the pin tool (Kalypsys, San Diego, CA, USA) to the assay plates. The assay plates were then incubated at 37 masculineC for a minimum 48 hr. Three microL of Cell Titer Glo solution was added to the plates and incubated at RT in dark for 30 min. Luminescence was read using ViewLux (Perkin Elmer) with 1 sec exposure slow speed, high gain and 2x binning.
% is scaled to controls: 0 for no effect and ±100 for the full control effect; potency is read from the fitted curve at half-maximal effect.

Structure (SMILES)	activity change, negative = growth inhibition	Potency
Cc1c(C(=O)NCCN(C)C)oc2ccc(S(=O)(=O)N3CCCC3)cc12	1.87% (inactive)	–
CCc1nc(-c2cc(S(=O)(=O)N3CCN(c4ccc(OC)cc4)CC3)ccc2OC)no1	-14.5% (inactive)	–
COc1ccc(NC(=O)N(C)C[C@H]2Oc3ncc(C#C[C@@H](C)O)cc3C(=O)N([C@H](C)CO)C[C@H]2C)cc1	1.89% (inactive)	–
CCN1CCCC1CNC(=O)c1cc2cc(OC)c(OC)cc2[nH]1 (stereo unspecified)	-12.6% (inactive)	–
CCN(CC(=O)NCc1cccs1)S(=O)(=O)c1ccc(NC(C)=O)cc1	-7.88% (inactive)	–
CCN(C(=O)COC(=O)Cc1c(F)cccc1Cl)c1c(N)n(Cc2ccccc2)c(=O)[nH]c1=O	1.95% (inactive)	–
CC1CN(Cc2ccco2)C(=S)N(c2ccccc2)C1=O (stereo unspecified)	0.62% (inactive)	–
CC(C)Cn1c(N)c(C(=O)COC(=O)CN2C(=O)C3CC=CCC3C2=O)c(=O)n(C)c1=O (stereo unspecified)	–	16.4 µM (active)
CC(C)c1ccc(C(=O)NCCCc2ccccc2)cc1	-11.7% (inactive)	–
COc1ccc2[nH]c(=O)c(-c3noc(-c4ccc(F)cc4)n3)cc2c1	-1.15% (inactive)	–
CN(C(=O)CN1C(=O)NC(C)(CCc2ccccc2)C1=O)c1ccccc1 (stereo unspecified)	5.1% (inactive)	–
O=C(NCCC1=CCCCC1)C1CCN(Cc2cnn(-c3ccccc3)c2-n2cccc2)CC1	–	23.1 µM (active)
CCc1noc(C)c1C(=O)Nc1nc2ccc(OC)cc2s1	13.8% (inactive)	–
COc1cc(OC)c(N(C)C(=O)c2cc3c(=O)oc4ccccc4c3s2)cc1Cl	4.07% (inactive)	–
COc1ccc(CC(=O)Nc2ccc(C(=O)NC(C)(C)C)cc2)cc1	-12.6% (inactive)	–
CCC1CN(CCNC(=O)c2ccsc2)Cc2cc(OC)ccc2O1 (stereo unspecified)	9.24% [at 9.04 µM] (inactive)	–
CC1=C(C(=O)N2CCOCC2)CC(CC(=O)NCCN2CCOCC2)C(=O)N1CCC1=CCCCC1 (stereo unspecified)	-24.6% (inactive)	–
CC1(C)C2CCC1(CS(=O)(=O)NCCc1c[nH]c3ccccc13)C(=O)C2 (stereo unspecified)	-2.02% (inactive)	–
Cc1ccc(N(C)C(=O)C2CCN(S(=O)(=O)c3ccc4c(c3)CCCN4C(=O)C3CCC3)CC2)cc1	–	23.1 µM (active)

Structure (SMILES)	activity change, negative = growth inhibition	Potency
CCOC(=O)c1sc(NC(=O)C(CC)Sc2nccn2C)nc1C (stereo unspecified)	-15.4% (inactive)	–
COc1nc(N(C)C)nc(N2CC(=O)N(CCNS(=O)(=O)c3ccc(C)cc3)C2=N)n1	17.4% (inactive)	–
Nc1[nH][nH]c(=O)c1N=Nc1ccc2c(c1)OCO2	-26.6% (inactive)	–
O=C(c1ccncc1)N1CCN(S(=O)(=O)c2cccc([N+](=O)[O-])c2)CC1	-1.19% (inactive)	–
COc1ccc(N=Cc2c(O)[nH]c3ccccc23)cc1OC	-29% (inactive)	–
O=C(CCc1nc(CN2CCN(S(=O)(=O)c3ccc(F)cc3)CC2)no1)N1CCCCC1	-5.76% (inactive)	–
COc1cc(OC)cc(-c2nc3ccccc3c(=O)n2NC(=O)c2cccnc2Cl)c1	17.5% (inactive)	–
Cc1ccc(NC(=O)Nc2cccnc2)cc1	4.49% (inactive)	–
CCc1ccccc1N1CN(Cc2ccco2)CNC1=S	-8.58% (inactive)	–
O=C(O)CSc1c2c(nc3cc(C(=O)Nc4cccc(C(F)(F)F)c4)ccc13)CCCC2	-7% (inactive)	–
Cc1coc2c1c(C)cc1oc(=O)c(CC(=O)NCC(=O)N[C@H](C(=O)O)C(C)C)c(C)c12	-0.893% (inactive)	–
C#CC(CCN1CCCCC1)(OC)c1ccccc1 (stereo unspecified)	4.82% (inactive)	–
O=C(NC(=S)Nc1ccc(Cl)cc1Cl)C1CC1	–	20.6 µM (active)
COc1cc(-c2nnc(NC(=O)CS(=O)(=O)c3ccc(Cl)cc3)o2)cc(OC)c1OC	-1.16% (inactive)	–
COc1cc(OC)cc(-c2nc3nc(C)c(CCC(=O)Nc4ccccc4)c(C)n3n2)c1	–	14.6 µM (active)
CN(C)C1CN(Cc2cn(Cc3ccccc3)nn2)S(=O)(=O)C1 (stereo unspecified)	-11.9% (inactive)	–
O=C(Oc1ccccc1)c1ccc2nccnc2c1	3.75% (inactive)	–
O=C(CSc1nnc(-c2c[nH]c3ccccc23)o1)c1ccccc1	-3.09% (inactive)	–
CN1C(=O)/C(=C/C=C2\SCCN2C)OC1=S	8.02% (inactive)	–

Structure (SMILES)	activity change, negative = growth inhibition	Potency
CCCCOc1ccc(CSC(=N)N)cc1[N+](=O)[O-]	–	13 µM (active)
CCOC(=O)c1c(C)[nH]c(C(=O)NCCN2CCOCC2)c1C	-2.98% (inactive)	–
CCn1c(SCC(=O)NC2CCCC2)nnc1-c1ccoc1C	-9.67% (inactive)	–
Cc1ccc2c(c1)nnc1nnc(SCC(=O)O)n12	-2.45% (inactive)	–
NS(=O)(=O)c1ccc(N2C(=O)C3C4CC(C(Br)C4Br)C3C2=O)cc1 (stereo unspecified)	-4.7% (inactive)	–
O=C(C(=O)N1CCOc2ccc(CN3CCN(Cc4ccccn4)CC3)cc2C1)c1ccccc1	6.37% [at 9.04 µM] (inactive)	–
COc1ccc(CNC(=O)CN(c2ccc(OC)c(Cl)c2)S(=O)(=O)c2ccc(C)cc2)cc1	–	25.9 µM (active)
Cc1cccc(NC(=O)CSc2ncc(-c3ccccc3)[nH]2)c1C	–	25.9 µM (active)
COc1ccc(NC(=O)NCCN2CCN(c3ccc(C)cc3)CC2)c(Cl)c1	-18.8% (inactive)	–
CCCCCc1c(Cc2ccccc2)ncn1CCc1ccccc1OC	–	2.59 µM (active)
Cc1cc2c(cc1C)NC1(C[C@H]3CCC(=O)N4CC[C@@H](C1)[C@@H]34)C(=NC(C)(C)CC(C)(C)C)N2 (stereo partly specified)	–	20.6 µM (active)
CCOc1ccc(OCC(=O)OC(C)C(=O)NC2CCCCC2C)cc1 (stereo unspecified)	-20.9% (inactive)	–
Cn1c(=O)c2c(ncn2CC(COCc2ccccc2Cl)OCc2ccccc2Cl)n(C)c1=O (stereo unspecified)	–	25.9 µM (active)
Nn1cnnc1N/N=C/c1cc([N+](=O)[O-])c(Cl)cc1Cl	1.95% (inactive)	–
Cc1ccc(NC(=O)C(C)OC(=O)Cc2c[nH]c3ccccc23)cc1S(=O)(=O)N1CCOCC1 (stereo unspecified)	–	inactive
CC12CCC(C(=O)N(c3cccc(Cl)c3)C1=O)C2(C)C (stereo unspecified)	-5.89% (inactive)	–
O=C1c2ccccc2C(=O)N1c1cccc2ccccc12	6.79% (inactive)	–
Cc1cc2nc(C)n(CCCNC(=O)Nc3ccccc3)c2cc1C	-18.6% (inactive)	–
